Screens (PubChem BioAssay)
CCHF vOTU inh: CCHFV vOTU protease inhibition; 370,000 compounds, 0.55% hits; Pep-AMC fluorescence; inhibition, % at 11.5 µM; in the data active = inhibition above about 30%
Y pestis TopoI: Y. pestis Topo-I inhibition via cleavage products. Y. pestis Topo-I cleavage product accumulation, plate reader. activity, % at 10 µM. 360,000 compounds, 0.064% hits; in the data active = activity above about 50%, passing the limit was not always enough
MazEF act: MazEF (E. coli) toxin RNase activation. activation, % at 20 µM. FAM/BHQ RNA-DNA oligo cleavage fluorescence, 5 h. P0AE70. 350,000 compounds, 0.32% hits. AID 504720; in the data active = activation above about 50%
Target sequence (P0AE70 whole entry, looked up): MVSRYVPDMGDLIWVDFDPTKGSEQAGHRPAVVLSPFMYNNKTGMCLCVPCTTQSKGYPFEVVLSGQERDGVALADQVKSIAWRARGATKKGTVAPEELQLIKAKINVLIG
DUSP3 inh: DUSP3 (human) phosphatase inhibition; AID 1654; 290,000 compounds, 0.52% hits; recombinant VHR phosphatase, pNPP absorbance; inhibition, % at 13.3 µM; in the data active = inhibition above about 50%
Target sequence (P51452 whole entry, looked up): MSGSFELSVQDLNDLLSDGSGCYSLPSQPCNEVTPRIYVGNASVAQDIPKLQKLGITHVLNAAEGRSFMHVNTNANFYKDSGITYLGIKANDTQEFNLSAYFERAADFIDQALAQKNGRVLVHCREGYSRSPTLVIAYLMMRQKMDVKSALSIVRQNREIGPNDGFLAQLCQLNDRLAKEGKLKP
PrPC TRFRET: reduces human prion protein on the cell surface. AID 720596. inhibition, % at 13.8 µM. cell surface PrPC, TR-FRET read-out. 370,000 compounds, 0.43% hits. P04156; in the data active = inhibition above about 24%
BH1578 lux ind: quorum light induction in luxS cqsA deficient V. cholerae; V. cholerae BH1578 lux reporter, luminescence, 6 h; activation, % at 18.7 µM; 350,000 compounds, 0.16% hits; in the data active = activation mostly above about 9.7%, no sharp cut-off
Of the large screens only hits and unclear results are named; the others gave an inactive call. Shown are actives, neighbours in structure and some others; about 1.8% of the full set was active somewhere.

O=C(C1CCC(CNS(=O)(=O)c2cccc3cccnc23)CC1)N1CCc2ccccc21 (centres undefined)	DUSP3 inh 54.5
CCOC(=O)C1CCN(C(C(=O)Nc2ccc3c(c2)OCCO3)c2ccccc2)CC1 (centres undefined)	DUSP3 inh 52.7 (no result: BH1578 lux ind)
OCCCc1cn(Cc2ccccc2)c2ccccc12	none
C=CCSC1=N/C(=C\c2cccnc2)C(=O)N1c1ccc(OC)cc1	none
O=C(COc1c(Br)cc(Br)c2cccnc12)N1CCc2ccccc2C1	Y pestis TopoI 57.2 (no result: CCHF vOTU inh, PrPC TRFRET)
Cc1c(OCC(=O)C(C)(C)C)ccc2c(-c3ccccc3)cc(=O)oc12	Y pestis TopoI 50.7
COc1ccc(-c2cc(-c3nnc(SCc4cccc5ccccc45)n3N)[nH]n2)cc1	none (no result: Y pestis TopoI, MazEF act, DUSP3 inh, BH1578 lux ind)
CN=Cc1nc(-c2ccccc2)oc1O	none
COc1ccc(C(=O)NNC(=S)NC(=O)c2ccc(Cl)cc2)cc1	none (no result: Y pestis TopoI, DUSP3 inh, BH1578 lux ind)
CN(C)C(=O)N1CCN(c2nc(-c3ccccc3)cs2)CC1	DUSP3 inh 52.8
Fc1ccc(/C=N/NC2=Nc3cccc4cccc2c34)cc1	MazEF act 110.3
CCCn1c(N)c(N(CCOC)C(=O)c2ccccc2F)c(=O)[nH]c1=O	none
COc1ccc(C(=O)Nc2ccc3c(c2)C(=O)c2ccccc2C3=O)cc1OC	none
Cc1cc(NC(=O)c2cc(-c3ccccc3)on2)n(-c2ccccc2)n1	Y pestis TopoI 107.1
O=C(Nc1ccc(O)c(-c2nc3ccccc3s2)c1)c1cc(=O)c2ccccc2o1	DUSP3 inh 53
COc1ccc(CC(=O)NCCc2ccc(Cl)cc2Cl)cc1	none
COC[C@H]1O[C@]2(c3ccccc3)CO[C@H]1[C@@H](/C=C/c1ccccc1)C2	none (no result: Y pestis TopoI, MazEF act, DUSP3 inh, BH1578 lux ind)
C[C@H]1Cn2nnc(-c3ccccc3)c2Cn2c3ccccc3c(=O)n21	none (no result: Y pestis TopoI, MazEF act, DUSP3 inh, BH1578 lux ind)
CNS(=O)(=O)c1cccc(C(=O)Nc2cccnc2)c1	DUSP3 inh 56.4
O=C(c1ccc2c(c1)[nH]c(=S)n1c3ccccc3nc21)N1CCN(c2ncccn2)CC1	MazEF act 90.9
CN(C(=O)c1ccccc1OCC(=O)Nc1ccc(Br)cc1)c1ccccc1	none (no result: Y pestis TopoI, MazEF act, DUSP3 inh, BH1578 lux ind)
O=C(Nc1ccccn1)c1ccc(Br)s1	DUSP3 inh 55.0
O=C(c1ccc([N+](=O)[O-])cc1)N1CCN(c2ncc(Br)cn2)CC1	none
O=C(C1CC1)N1CCN(c2ccc(O)cc2)CC1	DUSP3 inh 56.2
COc1ccccc1N1C(=O)Cc2ccccc2C1=O	CCHF vOTU inh 30.3
CCc1cccc(CC)c1NC(=O)c1cccc(N)c1	DUSP3 inh 56.4
Cc1nn(C(C)C(=O)NC2C(=O)N3C(C(=O)O)=C(CSc4nnnn4C)CSC23)cc1Cl (centres undefined)	BH1578 lux ind 25.2
N#C/C(=C\c1cn(Cc2ccc(C#N)cc2)c2ccccc12)C(=O)NCc1cccs1	MazEF act 55
CCC[C@H]1[C@@H](NC(=O)c2cccc(Cl)c2)CC[C@@]23CCCN2C(=O)CCC[C@@H]13	none (no result: CCHF vOTU inh, Y pestis TopoI, MazEF act, DUSP3 inh, BH1578 lux ind)
CC(C)(C)N1Cc2nnn(Cc3ccccc3)c2-c2cc(N3CCCCC3)ccc2S1(=O)=O	none (no result: Y pestis TopoI, MazEF act, DUSP3 inh, BH1578 lux ind)
COc1ccc(NC(=S)Nc2cccc3cnccc23)cc1	MazEF act 70.0
CCCC(=O)N1CCN(c2ccc(NC(=O)c3ccc([N+](=O)[O-])o3)cc2Cl)CC1	PrPC TRFRET 39.9
CCOC(=O)c1ccc(NC(=O)CSc2nnc(-c3cc(-c4ccccc4)n[nH]3)n2N)cc1	none (no result: Y pestis TopoI, MazEF act, DUSP3 inh, BH1578 lux ind)
O=C(NCc1ccccc1)C1CCN(S(=O)(=O)c2ccc(N3CCCC3=O)cc2)CC1	DUSP3 inh 52.5
CC1CCc2cccc3c2N1c1cc(C#N)c(C#N)cc1O3 (centres undefined)	MazEF act 83.6
COc1ccc(C2CC(O)(c3ccccc3)Oc3cc(OC)c(OC)c(OC)c32)cc1 (centres undefined)	none
O=C(Nc1ccc(O)c(-c2nc3ccccc3s2)c1)c1cccs1	MazEF act 53
C[C@@H](C(=O)NCc1ccccc1)N1C(=O)C2CC=CCC2C1=O (some centres undefined)	BH1578 lux ind 25.0
O=C(Nc1ccccc1[N+](=O)[O-])OCC=Cc1ccccc1	none (no result: DUSP3 inh)
COC(=O)[C@@]12CCCCC3=C1N(CCC3)C(=O)[C@H]2CC(=O)N1CCSCC1	none (no result: Y pestis TopoI, MazEF act, DUSP3 inh, BH1578 lux ind)
CCOC(=O)C1=C(N)n2c(s/c(=C\c3cccnc3)c2=O)=C(C(=O)OC)C1c1cccnc1 (centres undefined)	none (no result: DUSP3 inh)
O=C(Nc1ccc(NC(=O)C2CCCCC2)nc1)c1ccccn1	DUSP3 inh 57.4
COc1ccc(CN2CCCC(C(=O)N3CCc4ccccc4C3)C2)cc1OC (centres undefined)	DUSP3 inh 59.1
NC(=O)C1CCN(CC(O)COCc2ccccc2Cl)CC1 (centres undefined)	none
O=c1oc(/C=C/c2ccc([N+](=O)[O-])s2)nc2ccccc12	MazEF act 183.0 (no result: CCHF vOTU inh, PrPC TRFRET)
Cc1nn(Cc2ccccc2Cl)c(C)c1C(=O)NCC(c1cccs1)N1CCOCC1 (centres undefined)	none (no result: DUSP3 inh)
Cc1ccc(Nc2nc(CSc3nnc(-c4ccncc4)n3C)cs2)cc1	DUSP3 inh 58.3
COC(=O)/C(C#N)=C/N(C)C	none
C/C(Cl)=C/CSc1nnc2n(N)c(=O)c3ccccc3n12	BH1578 lux ind 32.7
COc1ccc(Cn2cc(CN3CC(N4CCN(CCN(C)C)CC4)CS3(=O)=O)nn2)cc1 (centres undefined)	none (no result: Y pestis TopoI, MazEF act, DUSP3 inh, BH1578 lux ind)
C[C@H](CO)N1C[C@H](C)[C@@H](CN(C)S(=O)(=O)c2cccs2)Oc2c(NC(=O)C3CC3)cccc2C1=O	none (no result: DUSP3 inh)
CCN(CC)CCNC(=O)c1ccc2c(c1NCCO)C(=O)c1ccccc1C2=O	CCHF vOTU inh 58.9
CC(=O)Nc1ccc(C(=O)N/N=C/c2cc(Br)cc(Br)c2O)cc1	none
COc1cccc(N2CC(C(=O)N3CCC4(CC3)CC(=O)c3ccccc3O4)CC2=O)c1 (centres undefined)	Y pestis TopoI 217.2 (no result: DUSP3 inh)
COc1cccc(-c2nc(-c3ccccc3)no2)c1	none
CC(C)Cn1c(N)c(C(=O)COC(=O)C2Cc3ccccc3CN2S(C)(=O)=O)c(=O)n(C)c1=O (centres undefined)	none (no result: DUSP3 inh)
Cc1ccc(C(C)C)cc1OCCOCCN1CCCC1	MazEF act 92.0
Cc1cc2nc3c(=O)[nH]c(=S)[nH]c3nc2cc1NC(=O)C(F)(F)F	MazEF act active
CCN1/C(=C2\C(=O)N(c3ccccc3)N=C2C)C=Cc2cc(C)ccc21	none
COc1ccc(NC(=O)NNC(=O)c2cc3occc3n2C)c(OC)c1	DUSP3 inh 51
CC(C)(C)C(=O)NC1CCCCN(Cc2cccc(C(F)(F)F)c2)C1=O (centres undefined)	none (no result: Y pestis TopoI, MazEF act, DUSP3 inh, BH1578 lux ind)
